KB-3-1 cytotox: qHTS assay for MDR1-selective chemotherapeutics: Primary screen using the parental adenocarcinoma cell KB-3-1; KB-3-1 viability, CellTiter-Glo ATP luminescence, 72 h; Potency, µM (titrated, usually from 46.1 µM), actives largely listed as cytotoxic; 400,000 compounds, 1.4% hits; AID 1347075, 2019; note: nearly all actives have a fitted effect of over 60% in size
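Parental KB-3-1 viability, qHTS format: 72 h compound exposure, 37 °C; CellTiter-Glo; media-only wells and DMSO plates as controls; concentration-effect fits on corrected data.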
HT1080NT lethal: qHTS for induction of synthetic lethality in tumor cells producing 2HG: qHTS for the HT-1080-NT fibrosarcoma cell line; HT-1080-NT fibrosarcoma viability, CellTiter-Glo ATP luminescence, 48 h; Potency, µM (highest dose often 46.1 µM), most hits filed as cytotoxic; 360,000 compounds, 1.6% hits; AID 686970, 2013;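 note: NT is the 2HG producing partner of a matched IDH1 knockdown line; nearly all actives have a fitted effect of over 55% in size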
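HT-1080-NT; 750 cells/well; 5% FBS RPMI; 48 h compound, 37 degrees C; CellTiter-Glo luminescence; curve fitting and curve-class assignment.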
HT1080 IDH1KD tx: qHTS for induction of synthetic lethality in tumor cells producing 2HG: qHTS for the HT-1080-IDH1KD cell line | HT-1080 IDH1 knockdown viability, ATP luminescence, 48 h | 360,000 compounds, 2% hits | Potency, µM (series often up to 46.1 µM), hits mostly cytotoxic
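% activity derives from luminescence (CellTiter-Glo), normalised to DMSO and no-cell wells. HT-1080-IDH1KD cells, 750/well, had 48 h compound exposure at 37 °C.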
KB-V1 MDR tox: qHTS assay for MDR1-selective chemotherapeutics: Primary screen using the drug-selected MDR subline cells KB-V1; Potency, µM (series often up to 46.1 µM), most hits filed as cytotoxic; KB-V1 MDR cells viability, CellTiter-Glo, 72 h; 400,000 compounds, 3.4% hits; AID 1347076, 2019; note: nearly all actives have a fitted effect of over 60% in size
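Potencies derive from concentration-effect curves fitted to normalized luminescence (CellTiter-Glo) of KB-V1 cells treated for 72 h at 37 degrees C in phenol-red-free DMEM containing 10% FBS.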
Numbers stand for hits; i = inactive; ? = inconclusive; nt = not tested or not shown; [ ] = another dose, or the depositor's remark. Only some compounds are listed: those with a hit (about 5.7% of all), similar ones and a draw of the others. Calls come from the whole dose curve; as a rule, active = well fitted curve in the direction sought with a large enough effect; inconclusive = small, poorly fitted or top-dose-only effect, or another doubt; inactive = no such curve, though single readings can be large; an effect the other way counts as inactive or inconclusive.

SMILES	KB-3-1 cytotox	HT1080NT lethal	HT1080 IDH1KD tx	KB-V1 MDR tox
COc1ccc(-c2nc3cccc(C)n3c2NCC2CCCO2)cc1O (stereo unspecified)	i	i	i	12µM
O=C(NCCCN1CCN(c2ccccc2)CC1)c1nnc(Cc2ccc(F)cc2)o1	i	nt	nt	i
O=C(CCc1ccccc1)Nc1ccccc1OC(=O)c1ccccc1	i	i	i	i
Clc1cccc(C[n+]2cc(-c3ccccc3)n3c2CCC3)c1	9.2µM	i	?	i
O=C(Nc1ccc([N+](=O)[O-])cc1)Nc1ccc(OC(F)F)c(Cl)c1	5.8µM	?	?	4.6µM
CCCCC(=O)NC(c1ccccc1)c1ccc2cccnc2c1O (stereo unspecified)	?	?	?	13µM
O=C(COc1ccccc1[N+](=O)[O-])N(Cc1ccco1)c1ccccn1	i	nt	nt	i
O=C(COC(=O)c1cc([N+](=O)[O-])ccc1N1CCOCC1)Nc1ccc(Cl)cn1	?	i	i	13µM
O=C1/C(=C/c2ccc(Br)cc2)Oc2cc(O)ccc21	i	i	?	?
Cc1cccc(NC(=O)CSc2cccc3cccnc23)c1C	i	i	i	i
Cc1cc(C)nc(SCC(=O)Nc2ccccc2[N+](=O)[O-])n1	i	i	i	23µM
CCCCCCOC(=O)C(C#N)c1nc2ccccc2nc1N1CCN(CC)CC1 (stereo unspecified)	?	16µM	23µM	?
O=C(/C=C/c1cccs1)c1cc(Br)ccc1OC(=O)N1CCOCC1	?	20.6µM	?	?
C=CCn1c(=S)[nH]c2scc(-c3ccc(C)o3)c2c1=O	i	13µM	16µM	i
CCOc1ccc(NC(=O)CC2C(=O)OCCN2CC)cc1 (stereo unspecified)	i	nt	nt	i
Cc1ccccc1-c1nc(SCC(=O)NCc2ccc(F)cc2)c2c(=O)n(C)c(=O)n(C)c2n1	i	nt	nt	i
CC(C)(C)c1ccc(OCC(O)CSc2ncn[nH]2)cc1 (stereo unspecified)	i	i	?	i
Cc1ccc(S(=O)(=O)Nc2nc(-c3ccccc3)cs2)cc1	i	i	i	i
Cc1noc2ncnc(N3CCCC(C(=O)Nc4cccc(C(F)(F)F)c4)C3)c12 (stereo unspecified)	i	nt	nt	?
O=C1/C(=C\c2cc(Cl)c(O)c(Cl)c2)SC(=S)N1Cc1ccccc1	?	?	?	3.66µM
CCCCOC(=O)c1ccc(Nc2nc3ccccc3c3nnc(C)n23)cc1	i	nt	nt	i
CCCCOC(=O)c1cc(-c2ccc(/C=N/n3cnnc3)o2)ccc1Cl	i	i	i	18µM
O=S(=O)(NCC1OCCc2ccccc21)c1ccc(S(=O)(=O)N2CCOCC2)cc1 (stereo unspecified)	i	i	i	21µM
Cc1ccc(NC(=O)Cn2c(=O)ccc3cc(S(=O)(=O)N4CCCC4)ccc32)cc1N(C)C	i	nt	nt	i
Cn1c(=O)[nH]c(=O)c2c1nc(NCc1ccccc1)n2CCCc1ccccc1	i	i	i[9.24 µM]	12µM
SMILES	KB-3-1 cytotox	HT1080NT lethal	HT1080 IDH1KD tx	KB-V1 MDR tox
Cc1cc(C)cc(OCCNC(=O)c2cc(S(=O)(=O)N3CCOCC3)ccc2F)c1	23.1µM	?	?	?
Cc1ccc(-c2nn(-c3ccccc3)cc2/C=C/C(=O)Nc2nccs2)cc1	i	16µM	9.2µM	i
Cc1ccc2nc3c(c(Nc4ccc(O)cc4)c2c1)CCC3	i	i	i	i
CCN(CC)C(=O)c1sc2c(c1C)c(=O)n(-c1ccccc1)c(=O)n2Cc1c(C)cc(C)cc1C	i	nt	nt	i
COc1cc2nc(SCc3cccc(Cl)c3)n3nc(CCn4nc(C)cc4C)nc3c2cc1OC	i	nt	nt	i
CCOC(=O)c1c(CN2CCN(CC#N)CC2)n(C)c2cc(Br)c(OC)cc12	i	?	21µM	i
O=C(Nc1nc(-c2ccccn2)cs1)c1ccco1	i	?	i	i
Cc1c(C(=O)O)cccc1-c1ccc(/C=N/n2cnnc2)o1	i	i	i	i
CC(=O)N1CCc2cc(S(=O)(=O)NCCC(=O)N3CCN(Cc4ccccc4)CC3)ccc21	?	i	i	16µM
